The record followed here is PubChem BioAssay AID1730 (National Center for Advancing Translational Sciences (NCATS), 2009).

The assay can be described thus: Counterscreen Assay for Inhibitors of the ERK Signaling Pathway using a Homogeneous Screening Assay. The settings on record: AlphaScreen bead counterscreen in cell lysate, 5 h; series mostly up to 45.6 µM. An excerpt: qHTS Assay for Inhibitors of the ERK Signaling Pathway using a Homogeneous Screening Assay
NIH Chemical Genomics Center [NCGC]
NIH Molecular Libraries Screening Centers Network [MLSCN]
Assay Submitter (PI): Dr. Wei Zheng, NCGC/NIH
The Ras/extracellular-signal-regulated kinase (ERK) mitogen activated protein (MAP) kinase signaling pathway (ERK1/2 cascade) plays is a key role in transmitting signals from the cell surface to the nucleus (Nishida and Gotoh 1993; Chang and Karin, 2001). The cascade is initiated by the small G-protein Ras, which recruits Raf […], where activation occurs. Alternatively, this pathway can be activated by elevating intracellular cAMP.
Activation of the ERK pathway is essential in increased cell division and cell survival. Sustained and constitutive activation of the ERK pathway, however, has been linked to uncontrolled cell proliferation, increased cell survival, and tumor progression. Thus, the ERK has been as an attractive target for cancer chemotherapy in the past few years (Sebolt-Leopold and Herrera, 2004). […]
Biotinylated rabbit IgG was used to perform a counter-screen in the context of an AlphaScreen assay kit provided by PerkinElmer. […] AC50 values were determined from concentration-response data modeled with the standard Hill equation. […]
(10) Detect the assay plate in an EnVision plate reader (PerkinElmer) using the AlphaScreen detection mode. […]

SMILES strings stand for the structures. Records with an inconclusive call do not appear. Activity calls are given as the source filed them. Calls come from the whole dose curve; as a rule, active = well fitted inhibition curve with a large enough effect; inconclusive = small, poorly fitted or top-dose-only effect; inactive = no such curve, though single readings can be large or run the other way.

Consider `O=C1NC(=O)C(=Cc2ccccc2Oc2ccc(F)cc2)C(=O)N1`, for which the compound was called inactive. Then `CCN1C(=O)NC(=O)/C(=C/c2cc(C)n(-c3sc(C)c(C)c3C#N)c2C)C1=O`, with “inactive”.
